PubChem BioAssay (EPA / NIEHS)
Values joined by “and” are separate entries in the source; they are usually repeats but may differ in a detail not shown here. Identical values can stand only once. Records with an inconclusive call do not appear. A structure can be active in one record and inactive in another. Active and inactive are the calls of the source. How the source made its calls, unless noted: active means hit-call score of the fitted dose curve at least 0.9, where 1 is the maximum; inconclusive means response in the unintended direction; inactive means score below 0.9.

Key:
[1] = target: Bile acid receptor (Homo sapiens) (UniProt Q96RI1); assay: ATG_FXR_TRANS: Attagene TRANS-FACTORIAL HepG2 Assay for Farnesoid X Receptor (FXR) (AID 2282979); conditions: HepG2 Attagene TRANS FXR-GAL4 reporter transcription;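 further: hits raise reporter mRNA above DMSO so AC50 marks FXR activation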
Chain of Bile acid receptor (Homo sapiens) (Q96RI1 whole entry, looked up, the tested form may be a part): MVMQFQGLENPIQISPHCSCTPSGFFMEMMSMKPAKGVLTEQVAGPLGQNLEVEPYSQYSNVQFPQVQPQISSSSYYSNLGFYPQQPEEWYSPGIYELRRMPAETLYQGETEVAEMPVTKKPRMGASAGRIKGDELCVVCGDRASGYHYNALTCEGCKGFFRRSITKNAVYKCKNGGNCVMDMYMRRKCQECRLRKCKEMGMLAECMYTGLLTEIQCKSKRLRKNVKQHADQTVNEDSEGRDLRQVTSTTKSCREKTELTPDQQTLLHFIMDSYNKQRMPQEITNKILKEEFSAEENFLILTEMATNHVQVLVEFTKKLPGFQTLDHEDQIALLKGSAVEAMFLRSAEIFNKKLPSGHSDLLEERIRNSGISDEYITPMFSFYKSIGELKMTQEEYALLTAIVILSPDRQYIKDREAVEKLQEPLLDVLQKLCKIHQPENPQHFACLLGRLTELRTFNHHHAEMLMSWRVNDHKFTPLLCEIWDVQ
Procedure, shortened: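 HepG2 cells were transiently transfected with GAL4-UAS reporters driven by chimeric NR-Gal4 proteins and dosed for 24 h. Reporter mRNA was quantified by RT-PCR, fluorescent labelling, HpaI digestion and capillary electrophoresis, with gain of signal scored versus DMSO.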

[2] = target: Oxysterols receptor LXR-alpha (Homo sapiens) (UniProt Q13133); assay: ATG_LXRa_TRANS: Attagene TRANS-FACTORIAL HepG2 Assay for human Liver X Receptor alpha (LXRa) (AID 2282980); conditions: HepG2 Attagene TRANS reporter, LXRa transactivation
Chain of Oxysterols receptor LXR-alpha (Homo sapiens) (Q13133 whole entry, looked up, the tested form may be a part): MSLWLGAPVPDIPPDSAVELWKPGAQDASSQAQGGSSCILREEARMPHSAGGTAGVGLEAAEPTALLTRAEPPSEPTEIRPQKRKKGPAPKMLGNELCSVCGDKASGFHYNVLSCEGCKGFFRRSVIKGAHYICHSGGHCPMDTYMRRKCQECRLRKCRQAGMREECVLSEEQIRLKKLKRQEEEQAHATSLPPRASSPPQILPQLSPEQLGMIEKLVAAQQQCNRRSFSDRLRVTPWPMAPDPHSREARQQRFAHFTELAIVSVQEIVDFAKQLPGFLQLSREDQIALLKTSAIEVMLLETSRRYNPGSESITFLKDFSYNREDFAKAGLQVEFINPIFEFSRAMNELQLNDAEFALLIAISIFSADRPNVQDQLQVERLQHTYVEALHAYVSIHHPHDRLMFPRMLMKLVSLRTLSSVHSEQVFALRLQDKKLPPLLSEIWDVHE
Procedure, shortened: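 HepG2 cells transiently transfected with GAL4-UAS reporter units for chimeric NR-Gal4 proteins, exposed to chemicals for 24 h. Reporter mRNA quantified by RT-PCR and capillary electrophoresis; gain of signal fitted relative to DMSO.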

[3] = target: Oxysterols receptor LXR-beta (Homo sapiens) (UniProt P55055); assay: ATG_LXRb_TRANS: Attagene TRANS-FACTORIAL HepG2 Assay for human Liver X Receptor beta (LXRb) (AID 2282981); conditions: HepG2 Attagene TRANS GAL4-LXRb reporter, mRNA
Chain of Oxysterols receptor LXR-beta (Homo sapiens) (P55055 whole entry, looked up, the tested form may be a part): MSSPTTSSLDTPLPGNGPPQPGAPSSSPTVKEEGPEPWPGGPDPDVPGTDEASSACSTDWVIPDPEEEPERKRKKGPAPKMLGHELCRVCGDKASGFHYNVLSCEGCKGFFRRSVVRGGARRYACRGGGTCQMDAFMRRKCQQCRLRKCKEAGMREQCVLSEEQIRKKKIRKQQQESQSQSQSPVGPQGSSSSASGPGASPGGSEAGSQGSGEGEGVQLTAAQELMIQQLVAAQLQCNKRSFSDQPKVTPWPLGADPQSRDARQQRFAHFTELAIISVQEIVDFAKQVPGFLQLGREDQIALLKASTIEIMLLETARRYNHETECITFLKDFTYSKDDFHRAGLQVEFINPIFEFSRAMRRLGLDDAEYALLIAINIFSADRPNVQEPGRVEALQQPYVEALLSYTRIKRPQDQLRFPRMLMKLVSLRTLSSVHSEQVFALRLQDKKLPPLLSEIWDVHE
Procedure, shortened: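 HepG2 cells transiently transfected with GAL4-UAS reporter units for chimeric NR-Gal4 proteins, dosed for 24 h. Reporter transcripts measured by RT-PCR and capillary electrophoresis; gain-of-signal fitting relative to DMSO.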

[4] = target: Nuclear receptor subfamily 4 group A member 2 (Homo sapiens) (UniProt P43354); assay: ATG_NURR1_TRANS: Attagene TRANS-FACTORIAL HepG2 Assay for human Nuclear Receptor Related Protein 1 (NURR1) (AID 2282985); conditions: HepG2 Attagene TRANS reporter, mRNA readout
Chain of Nuclear receptor subfamily 4 group A member 2 (Homo sapiens) (P43354 whole entry, looked up, the tested form may be a part): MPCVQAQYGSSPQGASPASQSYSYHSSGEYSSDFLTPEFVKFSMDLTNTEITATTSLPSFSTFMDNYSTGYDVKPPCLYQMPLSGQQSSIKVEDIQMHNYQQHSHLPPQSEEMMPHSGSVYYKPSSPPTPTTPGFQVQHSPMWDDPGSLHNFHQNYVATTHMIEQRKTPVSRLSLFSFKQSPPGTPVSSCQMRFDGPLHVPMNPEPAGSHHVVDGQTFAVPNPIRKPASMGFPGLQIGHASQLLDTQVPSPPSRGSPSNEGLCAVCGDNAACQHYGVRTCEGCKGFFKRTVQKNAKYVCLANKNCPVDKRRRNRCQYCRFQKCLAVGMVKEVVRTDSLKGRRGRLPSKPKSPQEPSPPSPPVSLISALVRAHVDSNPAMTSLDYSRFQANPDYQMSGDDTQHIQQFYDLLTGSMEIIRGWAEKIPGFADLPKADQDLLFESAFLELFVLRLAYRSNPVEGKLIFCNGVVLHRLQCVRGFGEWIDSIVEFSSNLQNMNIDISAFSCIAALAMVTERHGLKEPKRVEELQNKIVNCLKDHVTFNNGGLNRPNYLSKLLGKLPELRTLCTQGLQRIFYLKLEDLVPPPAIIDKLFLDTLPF
Procedure, shortened: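 HepG2 cells transiently transfected with NURR1-Gal4 chimera and GAL4-UAS reporter units; after 24 hr compound exposure, reporter mRNA quantified by RT-PCR and capillary electrophoresis; gain of signal fitted against DMSO.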

[5] = target: Transcriptional activator Myb (Homo sapiens) (UniProt P10242); assay: ATG_Myb_CIS: Attagene CIS-FACTORIAL HepG2 Assay for human Myeloblastosis (Myb) Proto-Oncogene Transcription Factor (AID 2282986; active means hit-call score of the fitted dose curve at least 0.9, where 1 is the maximum; inactive means score below 0.9); conditions: HepG2 Attagene CIS-FACTORIAL Myb reporter transcription; actives raise or lower the signal
Chain of Transcriptional activator Myb (Homo sapiens) (P10242 whole entry, looked up): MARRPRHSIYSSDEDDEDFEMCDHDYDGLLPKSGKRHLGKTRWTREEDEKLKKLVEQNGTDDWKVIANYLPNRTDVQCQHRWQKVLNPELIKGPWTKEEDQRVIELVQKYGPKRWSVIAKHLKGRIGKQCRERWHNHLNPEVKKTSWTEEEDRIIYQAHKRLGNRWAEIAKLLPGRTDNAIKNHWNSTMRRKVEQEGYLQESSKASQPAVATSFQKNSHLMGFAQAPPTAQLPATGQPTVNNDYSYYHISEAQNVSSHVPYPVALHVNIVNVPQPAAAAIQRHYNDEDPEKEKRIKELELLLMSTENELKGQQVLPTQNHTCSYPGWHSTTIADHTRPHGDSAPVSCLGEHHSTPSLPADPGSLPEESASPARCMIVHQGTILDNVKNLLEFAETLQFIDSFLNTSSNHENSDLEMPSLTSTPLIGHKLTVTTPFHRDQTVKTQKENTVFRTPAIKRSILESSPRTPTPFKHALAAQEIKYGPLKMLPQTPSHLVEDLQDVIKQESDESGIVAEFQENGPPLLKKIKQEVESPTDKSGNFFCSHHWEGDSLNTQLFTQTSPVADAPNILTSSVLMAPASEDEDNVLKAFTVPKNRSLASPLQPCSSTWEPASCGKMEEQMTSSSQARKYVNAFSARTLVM
Procedure, shortened: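 Steps: transfect HepG2 with cis-regulated reporter units; dose with chemical for 24 h; isolate RNA, reverse-transcribe, PCR-amplify and FAM-label reporter sequences; digest with HpaI; resolve by capillary electrophoresis. Activity fitted in both directions relative to DMSO.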

[6] = target: Nuclear respiratory factor 1 (Homo sapiens) (UniProt Q16656); assay: ATG_NRF1_CIS: Attagene CIS-FACTORIAL HepG2 Assay for human Nuclear Respiratory Factor 1 (NRF1) Orphan Gene (AID 2282987; active means hit-call score of the fitted dose curve at least 0.9, where 1 is the maximum; inactive means score below 0.9); conditions: HepG2 NRF1 cis-element reporter, Attagene multiplex; actives raise or lower the signal
Chain of Nuclear respiratory factor 1 (Homo sapiens) (Q16656 whole entry, looked up, the tested form may be a part): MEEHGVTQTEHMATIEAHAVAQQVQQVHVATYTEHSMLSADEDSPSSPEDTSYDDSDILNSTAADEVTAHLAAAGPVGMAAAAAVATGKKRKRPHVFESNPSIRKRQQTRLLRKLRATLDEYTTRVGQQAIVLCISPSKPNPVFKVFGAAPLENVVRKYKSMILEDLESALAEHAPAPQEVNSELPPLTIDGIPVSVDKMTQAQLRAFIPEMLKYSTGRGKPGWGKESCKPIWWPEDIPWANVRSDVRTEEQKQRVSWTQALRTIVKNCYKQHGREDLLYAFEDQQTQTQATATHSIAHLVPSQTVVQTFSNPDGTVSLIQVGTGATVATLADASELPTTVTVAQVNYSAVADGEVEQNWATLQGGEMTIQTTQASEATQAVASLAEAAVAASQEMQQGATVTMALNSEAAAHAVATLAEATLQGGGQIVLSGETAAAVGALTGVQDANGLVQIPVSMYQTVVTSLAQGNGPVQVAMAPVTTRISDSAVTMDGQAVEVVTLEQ
Procedure, shortened: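 Fluorescence intensity of labelled reporter cDNA fragments, resolved by capillary electrophoresis, served as readout for NRF1 cis-element activity. Transiently transfected HepG2 cells were dosed for 24 hours; activity in either direction was fitted against DMSO negative control.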

[7] = ATG_M_06_TRANS: Attagene TRANS-FACTORIAL HepG2 Assay for M06 Transcription Factor (Internal Marker) (AID 2282983); conditions: HepG2 Attagene TRANS M06 internal marker reporter;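 on AC50: potency for rise in reporter mRNA above DMSO baseline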
Procedure, shortened: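 HepG2 cells transiently transfected with GAL4-UAS multiple reporter units, dosed 24 h. Reporter RNA reverse-transcribed, PCR-amplified, 6-FAM-labeled, HpaI-digested and quantified by capillary electrophoresis; this internal-marker signal fitted upward relative to DMSO.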

[8] = ATG_M_32_TRANS: Attagene TRANS-FACTORIAL HepG2 Assay for M32 Transcription Factor (Internal Marker) (AID 2282984); conditions: HepG2 Attagene TRANS M32 internal marker reporter;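 further: transcript level of a background control reporter unit measured by RT-PCR and capillary electrophoresis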
Procedure, shortened: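 HepG2 cells transiently transfected with GAL4-UAS reporter units, dosed for 24 hours. Reporter mRNA quantified by RT-PCR, 6-FAM labelling, HpaI digestion and capillary electrophoresis; internal-marker signal fitted upward relative to DMSO.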

[9] = target: Hepatocyte nuclear factor 4-alpha (Homo sapiens) (UniProt P41235); assay: ATG_HNF4a_TRANS: Attagene TRANS-FACTORIAL HepG2 Assay for human Hepatocyte Nuclear Factor 4 alpha (HNF4a) (AID 2282982); conditions: HepG2 HNF4a transactivation reporter, mRNA readout
Chain of Hepatocyte nuclear factor 4-alpha (Homo sapiens) (P41235 whole entry, looked up, the tested form may be a part): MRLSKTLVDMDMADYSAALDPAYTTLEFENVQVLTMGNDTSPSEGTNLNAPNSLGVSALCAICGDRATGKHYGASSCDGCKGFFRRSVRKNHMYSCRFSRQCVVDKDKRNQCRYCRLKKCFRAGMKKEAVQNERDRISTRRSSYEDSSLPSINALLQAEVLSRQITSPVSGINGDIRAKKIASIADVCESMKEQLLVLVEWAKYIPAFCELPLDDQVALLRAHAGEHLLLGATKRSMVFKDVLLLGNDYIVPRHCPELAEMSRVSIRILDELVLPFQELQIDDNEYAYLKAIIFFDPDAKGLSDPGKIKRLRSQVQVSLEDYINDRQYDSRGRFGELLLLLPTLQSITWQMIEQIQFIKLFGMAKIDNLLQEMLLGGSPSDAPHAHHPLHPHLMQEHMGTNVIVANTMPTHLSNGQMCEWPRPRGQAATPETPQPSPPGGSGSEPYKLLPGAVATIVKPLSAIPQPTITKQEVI
Procedure, shortened: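 HepG2 cells transiently transfected with HNF4a-Gal4 chimera and GAL4-UAS reporter units, dosed for 24 h. Reporter mRNA measured by RT-PCR, fluorescent primer extension and capillary electrophoresis; gain-of-signal fitted relative to DMSO.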

Measured: AC50

C=CC(=O)OCCC(F)(F)C(F)(F)C(F)(F)C(F)(F)C(F)(F)C(F)(F)C(F)(F)C(F)(F)F
not listed: [7] | [8] | [9]
inactive: all other assays above

Cc1cc(Cc2cc(C)cc(C(C)(C)C)c2O)c(O)c(C(C)(C)C)c1
active: [5] 25.6 µM | [6] 180 µM
inactive: [1] | [2] | [3] | [7]

CCN(CC)CC
not listed: [3] | [9]
inactive: all other assays above

CCCCCCCCC(C)=O
inactive: [1] | [2] | [3] | [6]

COC1=CC(=O)C[C@@H](C)[C@]12Oc1c(Cl)c(OC)cc(OC)c1C2=O
not listed: [7] | [9]
inactive: all other assays above

Oc1c(Cl)cc(Cl)cc1Sc1cc(Cl)cc(Cl)c1O
not listed: [2] | [4] | [8]
inactive: all other assays above

FC(OC(F)(F)C(F)(F)C(F)(F)F)C(F)(F)F (centres undefined)
not listed: [4] | [8] | [9]
inactive: all other assays above

C=CC(=O)OCCN(CC)CC
not listed: [5] | [7] | [9]
inactive: all other assays above

CCC(=O)C=Cc1ccc(OC)cc1
active: [5] 137 µM
not listed: [2] | [8]
inactive: all other assays above

O=C(c1cc(O)c(O)c(O)c1)c1ccc(O)c(O)c1O
not listed: [3] | [5]
inactive: all other assays above

C=Cc1ccc(O)c(OC)c1
inactive: [1] | [2] | [9] | [5] | [6]

Cc1ccccc1OCC(=O)O
inactive: [1] | [2] | [8] | [4] | [6]

CC[N+](CC)(CC)Cc1ccccc1
not listed: [3] | [4] | [9]
inactive: all other assays above

CN(C)c1ccc(C(=C2C=CC(=[N+](C)C)C=C2)c2ccccc2)cc1
active: [4] 543 nM and 1.4 µM
not listed: [2] | [5]
inactive: all other assays above

FC(F)(F)C(F)(F)C(F)(F)Br
not listed: [7] | [9]
inactive: all other assays above

CCOC(OCC)C(=O)c1ccccc1
not listed: [3] | [7] | [8]
inactive: all other assays above

O=C(NCc1ncc(C(F)(F)F)cc1Cl)c1c(Cl)cccc1Cl
not listed: [3] | [4]
inactive: all other assays above

O=C1OC(=O)C(F)(F)C1(F)F
inactive: [1] | [2] | [3] | [7] | [6]

O=P(O)(O)CCC(F)(F)C(F)(F)C(F)(F)C(F)(F)C(F)(F)C(F)(F)F
not listed: [3] | [4] | [8]
inactive: all other assays above

Nc1ccc(O)c(C(=O)O)c1
not listed: [3] | [5] | [7]
inactive: all other assays above

CCCCN(C)C
not listed: [2] | [5] | [8]
inactive: all other assays above

CC(C)CCOCCC(C)C
not listed: [2] | [8] | [9]
inactive: all other assays above

Cc1ccc(C(=O)c2ccccc2)cc1
inactive: [1] | [8] | [4] | [5] | [6]

CCc1cccc(CC)c1N(COC)C(=O)CS(=O)(=O)O
inactive: [1] | [9] | [8] | [5] | [6]

O=C(O)CCC(F)(F)C(F)(F)C(F)(F)C(F)(F)C(F)(F)C(F)(F)F
not listed: [2] | [7] | [9]
inactive: all other assays above

CCCCC=O
inactive: [1] | [7] | [5] | [6]

CCCCc1ccc2ccccc2c1S(=O)(=O)O
not listed: [2] | [3]
inactive: all other assays above

Oc1ccc(Cc2ccccc2O)cc1
not listed: [2] | [7] | [8]
inactive: all other assays above

O=C(c1ccccc1)c1ccccc1
inactive: [1] | [3] | [8] | [5]

CN(Cc1cnc2nc(N)nc(N)c2n1)c1ccc(C(=O)N[C@@H](CCC(=O)O)C(=O)O)cc1
inactive: [1] | [3] | [6]

CC1=NN(c2ccccc2)C(=O)C1
inactive: [1] | [3] | [7] | [8] | [6]

CC(C)(O)C(=O)c1ccccc1
not listed: [2] | [7] | [9]
inactive: all other assays above

FC(F)(F)C(F)(F)C(F)(F)C(F)(F)I
inactive: [1] | [3] | [7] | [6]

CC(C)[C@@H]1CC[C@@H](C)C[C@H]1O
inactive: [1] | [9] | [4] | [6]

COCN(COC)c1nc(N(COC)COC)nc(N(COC)COC)n1
inactive: [1] | [3] | [7] | [5] | [6]

CCCCCCCCCCCCOC(=O)c1cc(O)c(O)c(O)c1
active: [1] 45.1 µM
inactive: [3] | [9] | [8] | [5] | [6]

CCCCCc1ccc(O)cc1
inactive: [1] | [7] | [4] | [5] | [6]

O=C1OC(=O)c2cc(-c3ccc4c(c3)C(=O)OC4=O)ccc21
inactive: [1] | [8] | [4] | [5] | [6]

CC(C)(C)C1CCCCC1O (centres undefined)
not listed: [2] | [8] | [9]
inactive: all other assays above

C=CC(F)(F)C(F)(F)C(F)(F)C(F)(F)F
not listed: [2] | [8] | [9]
inactive: all other assays above

COC(O)c1ccccc1 (centres undefined)
inactive: [1] | [7] | [8] | [5] | [6]

Nc1cc(Cl)c(-c2cc(Cl)c(N)cc2Cl)cc1Cl
inactive: [3] | [4] | [5] | [6]
active: [1] 11.1 µM

O=C(NO)c1ccccc1
active: [4] 57.6 µM and 40.3 µM and 58 µM
inactive: [1] | [9] | [7] | [4] | [6]

Nc1ccn([C@@H]2O[C@H](CO)[C@@H](O)C2O)c(=O)n1 (some centres undefined)
not listed: [2] | [7] | [8]
inactive: all other assays above

O=S(=O)(c1ccc(OCc2ccccc2)cc1)c1ccccc1O
active: [4] 49.9 µM | [5] 33.4 µM
inactive: [1] | [7] | [8] | [6]

OCC(F)(F)C(F)(F)C(F)(F)C(F)(F)C(F)(F)C(F)(F)C(F)(F)C(F)(F)C(F)(F)C(F)(F)C(F)(F)F
not listed: [2] | [3] | [4]
inactive: all other assays above

Brc1cc(Br)c(Oc2c(Br)cc(Br)c(Br)c2Br)cc1Br
not listed: [2] | [4] | [9]
inactive: all other assays above

c1cc2cccc3c4cccc5cccc(c(c1)c23)c54
inactive: [1] | [7] | [4] | [5] | [6]

CCCCCCCC(OC)OC
inactive: [1] | [7] | [4] | [5] | [6]

CCCCCC(C)OC(=O)COc1ccc(Cl)c2cccnc12 (centres undefined)
inactive: [1] | [7] | [6]

CCC1CO1 (centres undefined)
inactive: [1] | [7] | [4] | [6]

FC(F)(F)C1(F)C(F)(F)C(F)(F)C(F)(F)C(F)(C(F)(F)F)C1(F)F (centres undefined)
inactive: [1] | [7] | [8] | [5] | [6]

FC(F)(F)N1C(F)(F)C(F)(F)OC(F)(F)C1(F)F
not listed: [2] | [5] | [9]
inactive: all other assays above

c1ccc2c(c1)CCC2
inactive: [1] | [3] | [6]

NNC(=O)CCCCC(=O)NN
inactive: [1] | [3] | [8] | [5] | [6]

O=C1Cc2ccccc2N1c1c(Cl)cccc1Cl
not listed: [2] | [3] | [8]
inactive: all other assays above

O=S(=O)(O)c1ccccc1
not listed: [2] | [4] | [9]
inactive: all other assays above

O=C(O)c1cccc(C(=O)O)n1
not listed: [2] | [3] | [9]
inactive: all other assays above

CCCCCCCCCCCC[N+](C)(C)Cc1ccccc1
active: [5] 11.1 µM
inactive: [2] | [3] | [9] | [7] | [8] | [4] | [5] | [6]

O=C1OC2(c3ccccc31)c1cc(I)c(O)c(I)c1Oc1c2cc(I)c(O)c1I
inactive: [2] | [3] | [7] | [4] | [5] | [6]
active: [4] 25.4 µM

NC(=NCCCCCCN=C(N)/N=C(\N)Nc1ccc(Cl)cc1)/N=C(\N)Nc1ccc(Cl)cc1
inactive: [2] | [3] | [7] | [8] | [4] | [5] | [6]
active: [3] 24.1 µM | [7] 23.3 µM | [5] 18.3 µM and 48.2 µM | [6] 7.2 µM and 38.6 µM

FCOC(C(F)(F)F)C(F)(F)F
inactive: [1] | [5] | [6]

O=C1NS(=O)(=O)c2ccccc21
not listed: [1] | [7]
inactive: all other assays above

O=C(C=C(O)C(F)(F)F)C(F)(F)F
inactive: [1] | [5] | [6]

NS(=O)(=O)O
inactive: [2] | [3] | [4] | [5] | [6]

c1cnc2c(c1)ccc1cccnc12
active: [6] 4.62 µM and 6.45 µM
not listed: [1] | [8]
inactive: all other assays above
